PfHsp90 yeast 2 – growth inhibition of PfHsp90-expressing yeast, primary screen, antimalarial PfHsp90 inhibitor project, S. cerevisiae, BacTiter-Glo luminescence, single point, set 2; 310,000 compounds, 0.32% hits; inhibition, % at 9.4 µM; AID 504621, 2011; BacTiter-Glo ATP, 48 h; yeast lacking PDR1 and PDR3 efflux regulators;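 active means every replicate shows inhibition above about 80%, whatever the replicate mean, limit read from the data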;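 further: 0% = DMSO neutral controls and 100% = 20 µM radicicol positive controls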
TIM10 inh – growth inhibitors of isogenic TIM10 control yeast, primary screen, counter-screen for tim10-1 yeast inhibitor project, luminescence, uHTS. S. cerevisiae TIM10 strain growth, BacTiter-Glo luminescence, 24 h. inhibition, % at 10 µM. 330,000 compounds, 1.4% hits. AID 463195, 2010;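 active means inhibition of 40% or more at the single tested concentration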;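 further: wild-type TIM10 isogenic control strain grown at permissive 25 °C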
NALP3 yeast inh – NALP3 inflammasome inhibitors in reconstituted yeast, primary screen, luminescence, uHTS | Yeast reconstituted NLRP3/ASC/caspase-1, beta-gal luminescence, 24 h | inhibition, % at 10 µM | 330,000 compounds, 0.39% hits;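 active means inhibition of 50% or more; inactive means inhibition below 50%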;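 further: plate controls were induced DMSO wells for no effect and uninduced yeast grown without galactose for full effect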
tim10-1 inh – growth inhibitors of tim10-1 mutant yeast, primary screen, luminescence, uHTS; S. cerevisiae tim10-1 ts strain growth, BacTiter-Glo, 24 h; inhibition, % at 20 µM; 330,000 compounds, 2.2% hits;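 active means inhibition of at least 40%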;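 further: mutant grown at 25 °C; 0% = DMSO wells with yeast and 100% = wells holding no yeast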
tim23-1 inh – growth inhibitors of tim23-1 mutant yeast, primary screen, luminescence, uHTS. S. cerevisiae tim23-1 growth, BacTiter-Glo luminescence, 24 h. inhibition, % at 20 µM. 330,000 compounds, 1.3% hits;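 active means growth inhibition of the mutant yeast at or above 50%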;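 further: temperature-sensitive mutant grown at 25 °C; plate controls were DMSO-treated mutant yeast for no effect and medium wells lacking yeast for full effect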
tim10-1 confirm – growth inhibitors of tim10-1 mutant yeast, confirmation, single concentration, luminescence, S. cerevisiae; shares compounds with tim10-1 inh; S. cerevisiae tim10-1 ts strain growth, BacTiter-Glo, 24 h; inhibition, % at 20 µM; 7,400 compounds, 56% hits; AID 463213, 2010;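 active means inhibition of yeast growth at or above a set limit in either of two repeat tests at 20 µM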;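 further: tim10-1 mutant grown at permissive 25 °C to find synthetic lethal compounds; 0% = DMSO yeast wells and 100% = medium wells without yeast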
Active calls of the source: *; . = no result shown. Only some compounds are listed: those with a hit (about 3.7% of all), similar ones and a draw of the others.

SMILES	PfHsp90 yeast 2	TIM10 inh	NALP3 yeast inh	tim10-1 inh	tim23-1 inh	tim10-1 confirm
COc1ccc(N2CCC(CNC(=O)Nc3ccccc3)C2)cc1 (stereo not given)	-6.1	14.3	14.3	41.3*	23.6	32.9*
CCCn1nnnc1NCc1cccc(Cl)c1	12.7	-7.4	5.6	15.2	9.1	.
COc1cccc2cc(-c3ccnc(N)n3)oc12	11.3	16.6	25.4	3.3	-1.2	.
Cc1ccccc1NC(=S)NCc1ccc2c(c1)cc(C)n2C	-2.4	25.1	30.7	42.6*	31.0	23.7
O=C(Nc1ccc(Cl)cc1)N(Cc1nc2ccccc2c(=O)[nH]1)Cc1cccs1	12.5	7.5	13.6	33.5	25.6	.
Cc1cc(C(=O)Oc2cccnc2)ccc1[N+](=O)[O-]	-33.4	10.5	-8.9	12.3	12.6	.
CCn1c(=O)c(C(=O)Nc2ccccc2F)c(O)c2ccccc21	10.0	-13.5	15.7	-1.4	8.2	.
CN(Cc1ccccc1)c1ncnc2ccc(Br)cc12	-6.4	30.8	9.7	41.9*	43.5	11.1
CC(C)C[C@@H](CSc1ccc(Br)cc1)N1CCN(CC(C)C)CCC1=O	.	0.1	22.6	40.2*	4.2	32.2*
Cc1ccc(-c2nc(CS(=O)CC(=O)NCCCc3ccccc3)c(C)o2)cc1 (stereo not given)	3.2	14.7	-7.7	31.2	15.7	.
O=C(CCCOc1ccc(Cl)cc1Cl)n1nnc2ccccc21	-5.2	25.1	18.8	53.6*	45.5	38.6*
Cc1ccc2c(CN3CCN(S(=O)(=O)/C=C/c4ccccc4)CC3)cc(=O)oc2c1	-16.4	36.4	6.1	40.2*	47.1	35.6*
COc1cc2c3c(c1)/C(=C1/SC(NC(C)=O)=NC1=O)C(=O)N3C(C)(C)C=C2C	35.3	29.8	10.4	62.5*	45.1	56.2*
COc1ccc(S(=O)(=O)N/N=C(/C)c2ccc(Cl)cc2)cc1	.	31.9	28.0	52.1*	45.0	43.6*
Cc1ccc(CNC(=O)CCCc2c[nH]c3ccccc23)cc1	3.0	-15.0	9.4	0.5	13.2	.
Cc1ccccc1Cn1cc(NC(=O)COc2ccccc2)cn1	17.6	-2.6	28.5	15.8	17.9	.
Cc1ccc(S(=O)(=O)N(C)C)cc1NC(=O)COC(=O)C1CCN(S(=O)(=O)c2cccs2)CC1	42.7	-6.3	-3.9	-2.9	3.9	.
COc1ccc(S(=O)(=O)N2Cc3ccccc3CC2C(=O)O)cc1 (stereo not given)	4.5	5.9	10.3	11.5	14.4	.
COc1cc2c(cc1OC)C(COc1cccc(C(F)(F)F)c1)NCC2 (stereo not given)	0.5	39.7	23.5	46.7*	39.8	47.4*
CCOc1ccc(C(=O)NNC2CC(=O)N(Cc3ccc(Cl)cc3)C2=O)cc1OC (stereo not given)	-13.0	3.1	0.9	18.6	11.0	.
COC(=O)N[C@@H]1C[C@H]2[C@@H]3CC[C@H]4C[C@@H](OC)CC[C@]4(C)[C@H]3CC[C@]12C	.	8.1	37.0	14.0	28.1	.
O=C(NC1CC1)c1cccc(S(=O)(=O)N2CCOCC2)c1	20.7	1.2	-1.2	0.0	1.7	.
O=C(CNc1cccc2ccccc12)N/N=C/c1cccc(Oc2ccccc2)c1	-13.5	34.0	11.5	41.8*	0.1	28.0
Cc1cccc(/C=C2\Sc3ccc(C(=O)N4CCCCC4)cc3N(C)C2=O)c1	12.3	0.3	12.5	45.4*	33.4	-2.1
Cn1ncc(Br)c1C(=O)N/N=C/c1ccc(OS(=O)(=O)c2ccccc2)cc1	.	34.7	9.4	45.3*	30.5	25.1
SMILES	PfHsp90 yeast 2	TIM10 inh	NALP3 yeast inh	tim10-1 inh	tim23-1 inh	tim10-1 confirm
Cc1cc(C)c(C#N)c(SCC(=O)c2cccs2)n1	.	9.2	24.3	43.7*	28.0	27.1
Cc1ccc(N(CC(=O)NCCc2ccc(F)cc2)S(=O)(=O)c2ccc(Cl)c([N+](=O)[O-])c2)c(C)c1	-10.2	-46.3	24.6	-35.7	-21.7	.
COc1ccc(/C=C2\SC(=O)N(CCNC(=O)C3=COCCO3)C2=O)cc1	12.1	-13.5	7.1	-9.7	3.1	.
Cc1ccc(NC(=O)c2ccc3ccccc3n2)cc1S(=O)(=O)N1CCOCC1	-17.6	8.8	-43.4	22.2	16.4	.
COc1ccccc1NC(CC(=O)c1ccccc1)C(=O)OCC(=O)c1ccc(C)cc1 (stereo not given)	-70.5	28.5	-20.2	16.5	26.1	.
CN(C)S(=O)(=O)c1cccc(NC(=O)CCCC2CCCCC2)c1	19.0	17.4	-5.4	40.6*	27.0	24.8
CN(C)CCNCc1ccccc1OC1CCCC1	19.7	-25.8	10.3	-2.4	-55.5	.
COc1ccc(-c2cc(CNC(=O)CN3CCN(C)CC3)on2)cc1	-3.1	3.7	1.5	0.9	-6.0	.
NNc1ccc2c(C(F)(F)F)cc(C(F)(F)F)nc2n1	-30.5	18.0	4.6	24.8	24.2	.
CC(C)Cn1c(C(C)C)nc([N+](=O)[O-])c1Sc1ccc(Cl)cn1	.	23.2	2.8	37.2	48.0	.
O=C(c1ccc(Cl)cc1)[C@@H]1[C@@H]2C(=O)N(c3ccccc3)C(=O)[C@@H]2C2c3ccccc3C=NN21 (stereo not given in full)	-12.3	15.3	-7.1	40.1*	40.8	23.0
CC(CNC(=O)CCc1nnc(CCC2CCCCC2)o1)c1ccccc1 (stereo not given)	-29.6	22.9	12.2	40.0	21.0	33.5*
Nc1c([N+](=O)[O-])c(=O)oc2ccccc12	24.9	11.6	9.2	0.6	3.6	.
CCc1ccc(S(=O)(=O)Nc2ccc(Br)cn2)cc1	-32.8	17.2	13.4	36.9	43.0	.
COc1ccc2[nH]c(=O)cc(C(=O)O)c2c1	26.6	6.3	20.1	14.7	5.0	.
O=C(C1COc2ccccc2O1)N1CCN(c2nc3c(F)cc(F)cc3s2)CC1 (stereo not given)	-16.3	15.9	24.5	40.4*	43.7	23.4
C=CCNC(=S)N/N=C(\C)c1ccc(OC)cc1	-6.7	20.3	1.0	41.0*	6.7	13.6
C=CCNC(=O)/C(C#N)=C/c1ccc2c(c1)OCCO2	-3.9	3.7	5.6	43.4*	29.6	26.2
Cc1cc(Cl)ccc1OCC(=O)NC(=S)Nc1ccc(Cl)cn1	-6.2	-1.1	13.8	-19.5	-0.8	.
CCc1ccc(/C=C2\Oc3cc(OC(=O)N4CCOCC4)ccc3C2=O)cc1	49.4	29.1	15.1	50.5*	27.2	17.5
CCCCc1ccc(NC(=O)C(=O)NCCN2CCN(Cc3ccc([N+](=O)[O-])cc3)CC2)cc1	-7.4	-11.8	18.7	-7.1	1.6	.
